Data from the supplement of paper PMC11732987, “Enantioselective OTUD7B fragment discovery through chemoproteomics screening and high-throughput optimisation” (Communications Chemistry, 2025).

The compounds below were run against T1, ALG13 (UniProt Q9NP73) (assay: log2 ratio of Biotin-Ahx-Ub-VS probe labelling (fragment/DMSO); higher = less target engagement (more negative = stronger competition), active = hit call of the paper (q ≤ 0.05, log2 ratio ≤ -1)). Conditions: compound concentration: 200 uM; treatment time: 3 h.
T1 sequence (whole entry): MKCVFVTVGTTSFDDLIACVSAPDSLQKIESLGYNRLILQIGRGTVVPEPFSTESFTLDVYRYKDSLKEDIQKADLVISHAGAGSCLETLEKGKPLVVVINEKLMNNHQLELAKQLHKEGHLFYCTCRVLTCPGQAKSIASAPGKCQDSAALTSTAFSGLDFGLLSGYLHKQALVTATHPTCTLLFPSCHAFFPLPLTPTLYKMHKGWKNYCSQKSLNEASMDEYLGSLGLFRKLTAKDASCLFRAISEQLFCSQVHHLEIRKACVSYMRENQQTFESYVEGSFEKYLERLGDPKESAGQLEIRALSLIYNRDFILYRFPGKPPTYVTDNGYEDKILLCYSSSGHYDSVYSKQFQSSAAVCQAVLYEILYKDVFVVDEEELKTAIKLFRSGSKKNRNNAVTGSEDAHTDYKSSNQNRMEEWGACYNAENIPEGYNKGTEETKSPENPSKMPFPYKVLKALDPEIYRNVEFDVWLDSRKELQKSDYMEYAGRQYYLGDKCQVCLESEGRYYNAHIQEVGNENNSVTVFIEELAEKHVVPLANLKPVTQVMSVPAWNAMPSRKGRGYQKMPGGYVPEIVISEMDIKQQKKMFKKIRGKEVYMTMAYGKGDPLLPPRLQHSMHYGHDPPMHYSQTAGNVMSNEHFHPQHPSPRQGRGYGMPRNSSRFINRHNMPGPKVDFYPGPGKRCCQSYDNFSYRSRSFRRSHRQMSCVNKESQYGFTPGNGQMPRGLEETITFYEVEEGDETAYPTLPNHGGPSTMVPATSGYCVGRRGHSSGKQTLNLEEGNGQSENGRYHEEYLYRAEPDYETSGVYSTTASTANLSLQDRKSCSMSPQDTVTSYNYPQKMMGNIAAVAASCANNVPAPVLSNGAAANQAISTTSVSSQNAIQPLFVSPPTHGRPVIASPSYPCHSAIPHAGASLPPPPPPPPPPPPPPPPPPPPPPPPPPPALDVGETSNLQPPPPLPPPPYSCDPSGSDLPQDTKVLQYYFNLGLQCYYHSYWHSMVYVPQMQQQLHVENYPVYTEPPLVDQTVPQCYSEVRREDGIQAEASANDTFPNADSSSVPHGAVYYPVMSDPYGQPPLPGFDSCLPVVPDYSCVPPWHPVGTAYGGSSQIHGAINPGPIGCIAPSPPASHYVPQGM
In short: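 Average log2 ratios of fragment over vehicle were obtained by unpaired t-test from global-median-normalised Spectronaut label-free quantities. Proteins with ≥2 unique peptides were included. HEK293T lysate (495 µg per sample) was treated in triplicate with fragment at 200 µM or vehicle for 3 h, then with Biotin-Ahx-Ub-VS at 0.5 µM final for 1 h, and labelled DUBs were NeutrAvidin-enriched and run by diaPASEF LC-MS/MS.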

log2 ratio of Biotin-Ahx-Ub-VS probe labelling, inactive:
CC(NC(=O)CCl)c1cnn(C2CC2)c1 (stereo not given) 0.171
Cc1nc(-c2cccc(NC(=O)CCl)c2)cs1 0.3
Cn1cc(CN(Cc2ccc(Cl)cc2)C(=O)CCl)cn1 -0.382
O=C(CCl)NCc1cccc(F)c1 -0.54
CC(=O)C1CCCCN1C(=O)CCl (stereo not given) 0.0431
CC(NC(=O)CCl)c1cc2n(n1)CCCC2.Cl (stereo not given) 0.164
CCN(C(=O)CCl)C1CCCCC1 0.0472
O=C(CCl)Nc1ccccc1C(F)(F)F 0.259
Cc1ccc(-c2nnc(C)[nH]2)c(NC(=O)CCl)c1 0.0249
O=C(CCl)NC1CCC(C(F)(F)F)CC1 (stereo not given) 0.187
Cc1ccc(C)c(NC(=O)CCl)c1 0.0947
CC(O)CC1CCN(C(=O)CCl)CC1 (stereo not given) -0.345
Cc1c(NC(=O)CCl)c(=O)n(-c2ccccc2)n1C 0.0604
Cc1ncc2c(n1)CCN(C(=O)CCl)C2 -0.466
Cc1conc1C1CN(C(=O)CCl)C1 0.0664
Cc1ccc(CC(NC(=O)CCl)c2ccccn2)cc1.Cl (stereo not given) -0.831
O=C(CCl)N1CCC(c2nc3ccccc3o2)CC1 -0.377
Cc1cc(C2CCCN2C(=O)CCl)nn1C.Cl (stereo not given) 0.0249
O=C(CCl)Nc1cc2c(cc1Cl)OCCO2 -0.314
O=C(CCl)N1CCC(C(O)c2ccc(F)cc2)CC1 (stereo not given) 0.00454
Cc1nc(CN2CCCN(C(=O)CCl)CC2)no1.Cl -0.458
Cc1cccn2cc(CCNC(=O)CCl)nc12.Cl 0.103
O=C(CCl)N1CCOC(CCc2ccccc2)C1 (stereo not given) -0.284
O=C(CCl)N1CCOCCC1c1ccccc1 (stereo not given) -0.00764
O=C(CCl)N[C@H]1CC[C@@H](CO)CC1 0.27
O=C(CCl)N1CCOC2(CCC2)CC1 -0.588
CC(NC(=O)CCl)c1ccc2[nH]ncc2c1 (stereo not given) 0.186
CN(C)C(=O)c1ccc(CNC(=O)CCl)cc1 0.104
Cc1cnc2[nH]cc(CCNC(=O)CCl)c2c1 -0.0473
Cl.Cn1nccc1C(NC(=O)CCl)c1ccccc1 (stereo not given) -0.0316
Cc1cccc(NC(=O)CCl)c1C 0.138
Cc1nnc(C(NC(=O)CCl)c2ccccc2)n1C (stereo not given) -0.558
O=C(CCl)NC1CCC2(CC1)OCCO2 0.0856
Cc1cccc2nc(CCNC(=O)CCl)cn12.Cl -0.496
N#Cc1ccc(Cl)cc1NC(=O)CCl -0.187
